Source: PubChem
Hits are enriched below; roughly 3.4% of the tested compounds scored in any of these assays.
FBW7 act – activators of human E3 ligase FBW7; AlphaScreen FBW7–phospho-cyclin E peptide binding, activator screen; normalized activity (activation), % at 26.1 µM; hit rate 0.13% among 650,000; in the data active = normalized activity above about 1.9%;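 also: purified mutant Fbw7 with reduced substrate affinity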
GPR151 activ – activates the human receptor GPR151; Q8TDV0; PathHunter beta-arrestin GPR151 cells, luminescence; activation, % at 11.2 µM; hit rate 1% among 650,000; in the data active = activation above about 4.9%;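 also: 0% = median of compound wells and 100% = cells with positive control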
Target sequence (Q8TDV0 whole entry, looked up): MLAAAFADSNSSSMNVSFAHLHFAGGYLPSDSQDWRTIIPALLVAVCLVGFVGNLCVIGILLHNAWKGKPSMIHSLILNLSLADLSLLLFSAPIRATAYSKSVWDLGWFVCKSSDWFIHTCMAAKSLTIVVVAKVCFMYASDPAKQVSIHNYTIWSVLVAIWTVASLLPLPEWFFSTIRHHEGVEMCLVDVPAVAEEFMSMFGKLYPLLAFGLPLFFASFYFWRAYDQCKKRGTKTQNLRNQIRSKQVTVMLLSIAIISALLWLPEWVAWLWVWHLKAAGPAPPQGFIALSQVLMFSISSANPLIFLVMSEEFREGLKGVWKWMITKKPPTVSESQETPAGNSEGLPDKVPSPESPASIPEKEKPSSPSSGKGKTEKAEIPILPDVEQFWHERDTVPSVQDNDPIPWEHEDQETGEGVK
TEAD-YAP block – TEAD-YAP interaction inhibition. HEK-TIYL cells, TEAD-Gal4/YAP UAS-luciferase luminescence. hit rate 1.4% among 640,000. inhibition, % at 9.12 µM; in the data active = inhibition above about 32%;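 also: 0% = median of test compound wells and 100% = reference inhibitor wells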
MITF inh – blocks human microphthalmia-associated transcription factor | O75030 | AlphaScreen MITF homodimerization, bead proximity signal | inhibition, % at 2.6 µM | hit rate 0.91% among 650,000 | AID 1259374; in the data active = inhibition above about 50%;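 also: 0% = vehicle wells with protein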
GPR151 conf act – confirmation of human GPR151 activators; 6,700 tested, under 10 active; activation, % at 11.2 µM; shares compounds with GPR151 activ; GPR151 PathHunter beta-arrestin cells, luminescence, 90 min; % of EA-reagent control over plate median; AID 1508609;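 active = mean percent activation across replicates above the confirmation screen cutoff of 4.91%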
GPR119 counter – GPR119 activation, counter-screen for GPR151 activators. AID 1508611. activation, % at 11.2 µM. shares compounds with GPR151 activ. GPR119 PathHunter beta-arrestin cells, luminescence, 90 min; 0 = compound-well median, 100 = enzyme-acceptor control. hit rate 0.3% among 6,700;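 active = mean percent activation in the counterscreen above 29.09%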;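 also: counterscreen on off-target GPR119 to flag nonselective hits from the GPR151 activator screen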
The depositor's hits bear a star; . = no result shown; ! = a repeat was not active.

SMILES	FBW7 act	GPR151 activ	TEAD-YAP block	MITF inh	GPR151 conf act	GPR119 counter
Cc1[nH]c(-c2ccc(F)cc2)cc1C(=O)N1CCOCC1	0	5.8*	-12	-8	0	0
CCN(CC)P(=O)(c1nc2ccccc2n1CC)N(CC)CC	0	5.6*	3	1	0	-2
COc1cc(/C=c2\sc3nc(=O)c(C)nn3c2=O)ccc1OC(C)=O	0	14*	3	4	0	-1
O=C1C2C(c3ccc(F)cc3)OC3(C(=O)c4ccccc4C3=O)C2C(=O)N1Cc1ccccc1 (stereo unspecified)	0	5.6*	14	10	0	5
O=C(NCC1CCC2(CCN(C(=O)c3ccncc3)CC2)O1)c1ccc2[nH]ccc2c1 (stereo unspecified)	0	8.0*	5	-5	0	12
Cc1nn(Cc2ccccc2)c(Cl)c1/C=N/Nc1ccc(S(N)(=O)=O)cc1[N+](=O)[O-]	0	5.2*	10	9	1	3
OC1CSC(=S)N1Cc1ccco1 (stereo unspecified)	0	-1	-6	-5	.	.
Cc1c(Cl)cccc1NC(=O)CC(NCCC1=CCCCC1)C(=O)O (stereo unspecified)	0	0	4	-6	.	.
O=C(NCc1ccncc1)C(=O)N/N=C/c1ccncc1	0	0	13	8	.	.
CCNc1nc(NCc2cccnc2)c2[nH]cnc2n1	0	-1	-4	18	.	.
Cc1ccc(-c2csc3nnc(SCC(=O)NC(N)=O)n23)cc1	0	6.3*	1	7	3	-3
CCC(=O)N1C(=O)CC(C)N(C(=O)CC)c2ccccc21 (stereo unspecified)	0	5.9*	1	-7	0	-1
O=C(Cn1ncc2c3ccccc3n(Cc3ccccc3)c2c1=O)N1CCCC1	0	0	-7	13	.	.
CCOc1cccc(C2C(C(=O)OCC3CCCO3)=C(C)NC3=C2C(=O)CCC3)c1 (stereo unspecified)	0	0	-1	13	.	.
COc1ccccc1CC(=O)NCC1COc2ccccc2O1 (stereo unspecified)	0	5.7*	-2	13	0	11
Cc1ccccc1Cn1c(=O)c2c(nc3n2CCCN3c2ccc(F)cc2)n(C)c1=O	0	9.7*	2	0	0	4
Cc1ccc(-c2csc3nnc(SCC(=O)NCCc4ccccc4)n23)cc1	0	0	4	0	.	.
COCCNc1ccnc2c(-c3cccc(Cl)c3)cnn12	0	0	-2	11	.	.
O=C1C(=O)c2ccccc2C(O)=C1c1ccc(Cl)cc1	0	0	-6	-21	.	.
CCCc1nc(C(C)(C)O)c(C(=O)OCc2oc(=O)oc2C)n1Cc1ccc(-c2ccccc2-c2nn[nH]n2)cc1	0	11*!	-1	-9	0	1
Cc1ccc(-c2cccc3cnc(Nc4cccc(C(=O)N5CCCC5)c4)nc23)cn1	0	2	25	18	.	.
COc1ccc(Cl)cc1NC(=O)CN1CCC(n2nnc3ccccc32)CC1	0	5.3*	-23	14	0	-2
CCN(CC)c1ccc(C(=O)NCCc2ccccc2)cc1	0	7.0*	-47	6	0	7
c1ccc(Cc2c[nH]c3ccccc23)cc1	0	5.3*	16	6	-1	5
Cc1cccc(-n2cc(-c3ccccc3)c3c(NC(C)C)ncnc32)c1	0	5.0*	-21	7	-1	-1
SMILES	FBW7 act	GPR151 activ	TEAD-YAP block	MITF inh	GPR151 conf act	GPR119 counter
CCOC(=O)c1c(-c2ccc(C)o2)csc1NC(=O)c1cccs1	0	8.2*	2	11	-1	2
Cc1cc(C(C)(C)C)cc(S(=O)(=O)Nc2ccc3c(c2)C(=O)NC3=O)c1C	0	6.2*	-11	-13	0	-6
CCCNc1nc(Nc2ncccn2)nc2c1ncn2-c1ccsc1	0	2	19	-3	.	.
O=C(CCCN1C(=O)c2cccnc2C1=O)Nc1ccc(C(F)(F)F)cc1	0	9.0*	11	4	2	0
CC(=O)N1CCc2cc(Br)cc(S(=O)(=O)NC3CCCC3)c21	0	1	3	8	.	.
O=C(Nc1ccccc1)c1ccc(C(=O)Nc2ccccc2)cc1	0	0	-8	-1	.	.
Cn1cc(-c2ncoc2-c2ccnc(Nc3ccc(N4CCOCC4)cc3)c2)cn1	0	0	30	-7	.	.
CCCn1nnc(NC(=O)C(C)Oc2ccc(Cl)cc2Cl)n1 (stereo unspecified)	0	4.9*	7	6	0	-8
CCn1c2ccccc2n2c(=O)n(CC(=O)NCC3COc4ccccc4O3)nc12 (stereo unspecified)	1	7.5*	13	-5	2	7
CNC(=O)COC(=O)c1ccc(Cl)cc1	0	2	4	14	.	.
CC(C)(c1ccc(O)cc1)c1ccc(O)cc1	0	-1	-4	9	.	.
CC1CCCC(C)N1NC(=S)Nc1ccccc1 (stereo unspecified)	0	4.9*	8	5	-1	-13
CC(C)N(C)Cc1nnnn1CC(=O)N1CCN(c2ccccc2O)CC1	0	5.0*	6	-12	1	-1
Cc1c(-c2ccc(F)cc2)[n+](=O)c2c(n1[O-])CCCC2	0	0	11	5	.	.
COc1cccc(NC(=O)CN(C)CC(=O)Nc2ccc(-c3ccccc3)cc2)c1	0	1	-7	-1	.	.
O=C(CCCc1nc2ccccc2c(=O)[nH]1)Nc1ccccc1N1CCOCC1	0	1	7	3	.	.
O=S(=O)(Nc1cccc2cccnc12)c1ccc2ccccc2c1	-1	0	16	13	.	.
Cc1ccc(-n2c(-c3ccc4[nH]c(C)c(C)c4c3)n[nH]c2=S)cc1	0	5.5*	-27	8	1	-4
COc1ccc(Cc2nnc(N/N=C/c3cccc([N+](=O)[O-])c3)[nH]c2=O)cc1OC	0	-1	-1	-9	.	.
CCOC(=O)c1ccc(S(=O)(=O)Nc2c(C(=O)OCC)oc3ccccc23)cc1	0	-2	4	10	.	.
CCN(CC)c1ccc2cc(C(=O)Nc3ccc(C)cc3)c(=O)oc2c1	0	-1	0	23	.	.
CCCC(=O)Oc1coc(CSc2nnc(NC(=O)C3CC3)s2)cc1=O	0	5.4*	14	11	-1	-4
COc1ccc(C(=O)Nc2nc3ccccc3n2C)cc1	0	-5	6	0	.	.
